Data reported in PubChem BioAssay AID1159580 (chemical genetic matrix, 2015).
“And” between values parts separate entries of the source, which are not always exact repeats. Equal entries are not always repeated. Hit rate of the full screen: of about 5,500 compounds, about 2,000 (36%) were called active. About 18% were inconclusive and are not listed. Cut-off read from the data, not from the text of the source: active = normalized growth mostly below about 0.91 (no sharp cut-off); inconclusive = no clear call, values can overlap the other calls; inactive = mostly above about 0.92. Some of the results follow.

Assay: chemical genetic growth profiling, strain panel (AID 1159580);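 note: tested at 20 µM; growth read once vehicle control cultures reached saturation at 30 °C; 1 = growth at the plate median or of vehicle wells; lower values mean less growth of the strain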
Conditions: growth OD

Measured: normalized growth

COCCc1ccc(OCC(O)CNC(C)C)cc1 (stereo unspecified)
inactive: S. cerevisiae deletion strains, locus YJR075W, strain HOC1, hits give low values 1.01 | S. cerevisiae deletion strains, locus YKL009W, strain mrt4, hits give low values 1 | S. cerevisiae deletion strains, locus YKL068W, hits give low values 1.01 | S. cerevisiae deletion strains, locus YKL085W, strain MDH1 (second series), hits give low values 0.998 | S. cerevisiae deletion strains, locus YKL085W, strain MDH1, hits give low values 0.998 | S. cerevisiae deletion strains, locus YKL160W, strain elf1, hits give low values 0.98 | S. cerevisiae deletion strains, locus YKL190W, strain CNB1, hits give low values 1.01 | S. cerevisiae deletion strains, locus YKR001C, strain vps1, hits give low values 0.999 | S. cerevisiae deletion strains, locus YKR026C, strain gcn3, hits give low values 1 | S. cerevisiae deletion strains, locus YKR091W, strain srl3, hits give low values 0.988 | S. cerevisiae deletion strains, locus YLL001W, strain dnm1, hits give low values 0.935 | S. cerevisiae deletion strains, locus YLL026W, hits give low values 0.99 | S. cerevisiae deletion strains, locus YLL041C, strain sdh2, hits give low values 1 | S. cerevisiae deletion strains, locus YLR027C, strain aat2, hits give low values 1.02 | S. cerevisiae deletion strains, locus YLR039C, strain RIC1, hits give low values 0.989 | S. cerevisiae deletion strains, locus YLR058C, strain SHM2, hits give low values 1.01 | S. cerevisiae deletion strains, locus YLR102C, strain apc9, hits give low values 1.01 | S. cerevisiae deletion strains, locus YLR113W, strain HOG1, hits give low values 1.03 | S. cerevisiae deletion strains, locus YLR221C, strain rsa3, hits give low values 0.955 | S. cerevisiae deletion strains, locus YLR258W, strain gsy2, hits give low values 1.01 | S. cerevisiae deletion strains, locus YLR262C, strain YPT6 (second series), hits give low values 1 | S. cerevisiae deletion strains, locus YLR262C, strain YPT6, hits give low values 1 | S. cerevisiae deletion strains, locus YLR268W, strain sec22, hits give low values 1.08 | S. cerevisiae deletion strains, locus YLR320W, strain mms22, hits give low values 0.977 | S. cerevisiae deletion strains, locus YLR330W, strain CHS5, hits give low values 1.01 | S. cerevisiae deletion strains, locus YLR342W, strain FKS1 (second series), hits give low values 1.01 | S. cerevisiae deletion strains, locus YLR342W, strain FKS1, hits give low values 0.993 | S. cerevisiae deletion strains, locus YLR357W, strain rsc2, hits give low values 0.973 | S. cerevisiae deletion strains, locus YLR370C, strain arc18, hits give low values 0.99 | S. cerevisiae deletion strains, locus YLR371W, strain rom2, hits give low values 1.01 | S. cerevisiae deletion strains, locus YLR384C, strain iki3, hits give low values 0.991 | S. cerevisiae deletion strains, locus YLR418C, strain cdc73, hits give low values 0.986 | S. cerevisiae deletion strains, locus YML016C, strain PPZ1, hits give low values 1.01 | S. cerevisiae deletion strains, locus YML032C, strain rad52, hits give low values 1.03 | S. cerevisiae deletion strains, locus YML120C, strain ndi1, hits give low values 0.942 | S. cerevisiae deletion strains, locus YML124C, strain tub3, hits give low values 1.01 | S. cerevisiae deletion strains, locus YMR058W, strain fet3, hits give low values 0.989 | S. cerevisiae deletion strains, locus YMR078C, strain ctf18, hits give low values 1.01 | S. cerevisiae deletion strains, locus YMR125W, strain sto1, hits give low values 0.97 | S. cerevisiae deletion strains, locus YMR129W, hits give low values 0.996 | S. cerevisiae deletion strains, locus YMR205C, strain PFK2, hits give low values 0.962 | S. cerevisiae deletion strains, locus YMR223W, strain ubp8, hits give low values 0.995 | S. cerevisiae deletion strains, locus YMR231W, strain pep5, hits give low values 0.997 | S. cerevisiae deletion strains, locus YMR263W, strain SAP30, hits give low values 1.02 | S. cerevisiae deletion strains, locus YMR307W, strain GAS1, hits give low values 1.02 | S. cerevisiae deletion strains, locus YNL067W, strain RPL9B, hits give low values 1.02 | S. cerevisiae deletion strains, locus YNL071W, strain lat1, hits give low values 0.989 | S. cerevisiae deletion strains, locus YNL128W, strain TEP1, hits give low values 1.01 | S. cerevisiae deletion strains, locus YNL153C, strain GIM3, hits give low values 1.02 | S. cerevisiae deletion strains, locus YNL175C, strain NOP13, hits give low values 1.01 | S. cerevisiae deletion strains, locus YNL183C, strain NPR1, hits give low values 1 | S. cerevisiae deletion strains, locus YNL197C, strain WHI3, hits give low values 0.984 | S. cerevisiae deletion strains, locus YNL209W, strain ssb2, hits give low values 0.987 | S. cerevisiae deletion strains, locus YNL224C, strain SQS1, hits give low values 0.988 | S. cerevisiae deletion strains, locus YNL233W, strain BNI4, hits give low values 1.01 | S. cerevisiae deletion strains, locus YNL248C, strain rpa49, hits give low values 0.992 | S. cerevisiae deletion strains, locus YNL250W, strain rad50, hits give low values 1.01 | S. cerevisiae deletion strains, locus YNL271C, strain bni1, hits give low values 1.01 | S. cerevisiae deletion strains, locus YNL298W, strain CLA4, hits give low values 1.02 | S. cerevisiae deletion strains, locus YNL307C, strain MCK1, hits give low values 1.02 | S. cerevisiae deletion strains, locus YNL322C, strain KRE1 (second series), hits give low values 0.98 | S. cerevisiae deletion strains, locus YNL322C, strain KRE1, hits give low values 1 and 0.99 | S. cerevisiae deletion strains, locus YNR049C, strain mso1, hits give low values 0.978 | S. cerevisiae deletion strains, locus YNR052C, strain pop2, hits give low values 1.01 | S. cerevisiae deletion strains, locus YOL006C, strain TOP1, hits give low values 1.07 | S. cerevisiae deletion strains, locus YOL012C, strain htz1 0.79 | S. cerevisiae deletion strains, locus YOL147C, strain pex11, hits give low values 1.01 | S. cerevisiae deletion strains, locus YOR001W, strain rrp6, hits give low values 1.03 | S. cerevisiae deletion strains, locus YOR061W, strain CKA2, hits give low values 1.01 | S. cerevisiae deletion strains, locus YOR069W, strain VPS5, hits give low values 1.01 | S. cerevisiae deletion strains, locus YOR070C, strain gyp1, hits give low values 0.995 | S. cerevisiae deletion strains, locus YOR080W, strain dia2, hits give low values 0.985 | S. cerevisiae deletion strains, locus YOR083W, strain WHI5 (second series), hits give low values 0.999 | S. cerevisiae deletion strains, locus YOR083W, strain WHI5, hits give low values 0.981 | S. cerevisiae deletion strains, locus YOR106W, strain vam3, hits give low values 0.957 | S. cerevisiae deletion strains, locus YOR136W, strain idh2, hits give low values 1.01 | S. cerevisiae deletion strains, locus YOR144C, strain elg1, hits give low values 1.01 | S. cerevisiae deletion strains, locus YOR184W, strain ser1, hits give low values 1.02 | S. cerevisiae deletion strains, locus YOR231W, strain MKK1, hits give low values 1.03 | S. cerevisiae deletion strains, locus YOR265W, strain rbl2, hits give low values 0.995 | S. cerevisiae deletion strains, locus YOR270C, strain vph1, hits give low values 0.975 | S. cerevisiae deletion strains, locus YOR290C, strain snf2, hits give low values 0.91 | S. cerevisiae deletion strains, locus YOR316C, strain cot1, hits give low values 1.01 | S. cerevisiae deletion strains, locus YPL051W, strain arl3, hits give low values 1 | S. cerevisiae deletion strains, locus YPL055C, strain LGE1, hits give low values 0.989 and 1.01 | S. cerevisiae deletion strains, locus YPL078C, strain atp4, hits give low values 0.978 | S. cerevisiae deletion strains, locus YPL106C, strain sse1, hits give low values 0.971 | S. cerevisiae deletion strains, locus YPL240C, strain hsp82, hits give low values 0.992 | S. cerevisiae deletion strains, locus YPL241C, strain CIN2, hits give low values 1 and 0.974 | S. cerevisiae deletion strains, locus YPL256C, strain CLN2, hits give low values 1.1 | S. cerevisiae deletion strains, locus YPR119W, strain clb2, hits give low values 1.02 | S. cerevisiae deletion strains, locus YPR141C, strain kar3, hits give low values 1.02 | S. cerevisiae deletion strains, locus YPR163C, strain tif3, hits give low values 1.02 | S. cerevisiae deletion strains, locus YPR167C, strain met16, hits give low values 1.01 | S. cerevisiae deletion strains, strain wtn01, hits give low values 1.05 | S. cerevisiae strains, strain wild type, hits give low values 1.01
